# Assay results reported in the supplement of paper PMC12282887.
# ± gives the standard deviation of the averaged measurements.
# Test system: E. coli BW25113 marRABp lux reporter
# Experiment: promoter activity interaction Z-score (Lux/OD deviation from empty-vector control); higher = stronger promoter induction by the compound
# Procedure: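 E. coli BW25113 (wild type or ΔmarA/ΔsoxS/Δrob) carrying pTU175 luxCDABE promoter reporters was grown in LB in 384-well plates at 37°C with each of 94 compounds at 4 two-fold concentrations, in biological duplicates. Luminescence and OD600 were read every 30 min for 12 h and integrated as AUC over 8 h (0-8 h WT, 1-9 h mutants). Lux AUC was divided by OD AUC; the interaction score is the residual of a Huber robust fit of each promoter against the empty-vector control, then Z-transformed per promoter.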
compound,measurement,setting,value
C[C@H]1c2cccc(O)c2C(=O)C2=C(O)[C@]3(O)C(=O)C(C(N)=O)=C(O)[C@@H](N(C)C)[C@@H]3[C@@H](O)[C@@H]21 [Doxycycline],promoter activity interaction Z-score,"0.064 µg/ml, genetic background: wild type",0.973 ± 0.17
same,promoter activity interaction Z-score,"0.064 µg/ml, genetic background: ΔmarA",2.43 ± 0.098
same,promoter activity interaction Z-score,"0.064 µg/ml, genetic background: Δrob",0.676 ± 0.28
same,promoter activity interaction Z-score,"0.064 µg/ml, genetic background: ΔsoxS",1.01 ± 0.13
same,promoter activity interaction Z-score,"0.13 µg/ml, genetic background: wild type",2.72 ± 0.47
same,promoter activity interaction Z-score,"0.13 µg/ml, genetic background: ΔmarA",4.3 ± 0.47
same,promoter activity interaction Z-score,"0.13 µg/ml, genetic background: Δrob",1.1 ± 0.25
same,promoter activity interaction Z-score,"0.13 µg/ml, genetic background: ΔsoxS",2.28 ± 0.13
same,promoter activity interaction Z-score,"0.26 µg/ml, genetic background: wild type",3.51 ± 0.065
same,promoter activity interaction Z-score,"0.26 µg/ml, genetic background: ΔmarA",2.23 ± 1.1
same,promoter activity interaction Z-score,"0.26 µg/ml, genetic background: Δrob",0.478 ± 0.55
same,promoter activity interaction Z-score,"0.26 µg/ml, genetic background: ΔsoxS",3.1 ± 0.92
same,promoter activity interaction Z-score,"0.51 µg/ml, genetic background: wild type",0.833
C/C=C/C/C=C/CCC(=O)[C@H]1O[C@H]1C(N)=O [Cerulenin],promoter activity interaction Z-score,"1.3 µg/ml, genetic background: wild type",-0.429 ± 0.45
same,promoter activity interaction Z-score,"1.3 µg/ml, genetic background: ΔmarA",-0.469 ± 0.27
same,promoter activity interaction Z-score,"1.3 µg/ml, genetic background: Δrob",-0.456 ± 0.13
same,promoter activity interaction Z-score,"1.3 µg/ml, genetic background: ΔsoxS",-0.416 ± 0.089
same,promoter activity interaction Z-score,"2.5 µg/ml, genetic background: wild type",-0.654 ± 0.29
same,promoter activity interaction Z-score,"2.5 µg/ml, genetic background: ΔmarA",-0.403 ± 0.076
same,promoter activity interaction Z-score,"2.5 µg/ml, genetic background: Δrob",-0.662 ± 0.091
same,promoter activity interaction Z-score,"2.5 µg/ml, genetic background: ΔsoxS",-0.444 ± 0.12
same,promoter activity interaction Z-score,"5 µg/ml, genetic background: wild type",-0.892 ± 0.19
same,promoter activity interaction Z-score,"5 µg/ml, genetic background: ΔmarA",-0.779 ± 0.41
same,promoter activity interaction Z-score,"5 µg/ml, genetic background: Δrob",-0.818 ± 0.011
same,promoter activity interaction Z-score,"5 µg/ml, genetic background: ΔsoxS",-0.796 ± 0.034
same,promoter activity interaction Z-score,"10 µg/ml, genetic background: wild type",-0.948 ± 0.37
same,promoter activity interaction Z-score,"10 µg/ml, genetic background: ΔmarA",-0.377 ± 0.77
same,promoter activity interaction Z-score,"10 µg/ml, genetic background: Δrob",-1.01 ± 0.028
same,promoter activity interaction Z-score,"10 µg/ml, genetic background: ΔsoxS",-0.994 ± 0.11
Nc1ccc(C(=O)O)c(O)c1 [4-Aminosalicylic acid],promoter activity interaction Z-score,"19.1 µg/ml, genetic background: wild type",0.109 ± 0.4
same,promoter activity interaction Z-score,"19.1 µg/ml, genetic background: ΔmarA",0.307 ± 0.0067
same,promoter activity interaction Z-score,"19.1 µg/ml, genetic background: Δrob",0.19 ± 0.12
same,promoter activity interaction Z-score,"19.1 µg/ml, genetic background: ΔsoxS",0.147 ± 0.18
same,promoter activity interaction Z-score,"38.3 µg/ml, genetic background: wild type",0.0516 ± 0.015
same,promoter activity interaction Z-score,"38.3 µg/ml, genetic background: ΔmarA",0.172 ± 0.09
same,promoter activity interaction Z-score,"38.3 µg/ml, genetic background: Δrob",0.493 ± 0.39
same,promoter activity interaction Z-score,"38.3 µg/ml, genetic background: ΔsoxS",0.161 ± 0.086
same,promoter activity interaction Z-score,"76.6 µg/ml, genetic background: wild type",-0.0573 ± 0.025
same,promoter activity interaction Z-score,"76.6 µg/ml, genetic background: ΔmarA",-0.242 ± 0.12
same,promoter activity interaction Z-score,"76.6 µg/ml, genetic background: Δrob",0.384 ± 0.31
same,promoter activity interaction Z-score,"76.6 µg/ml, genetic background: ΔsoxS",-0.0494 ± 0.21
same,promoter activity interaction Z-score,"153.1 µg/ml, genetic background: wild type",0.642 ± 0.055
same,promoter activity interaction Z-score,"153.1 µg/ml, genetic background: ΔmarA",0.698 ± 0.021
same,promoter activity interaction Z-score,"153.1 µg/ml, genetic background: Δrob",0.956 ± 0.3
same,promoter activity interaction Z-score,"153.1 µg/ml, genetic background: ΔsoxS",0.968 ± 0.13
